# U2OS ROS induce = cancer cell ROS induction | U2OS ROS induction, H2DCF-DA fluorescence | ROS induction (% of piperlongumine), % at 10 µM | hit rate 2% among 46,000; in the data active means ROS induction above about 79%, passing the limit was not always enough; inconclusive means no clear call, values can overlap the other calls;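 further: 0% = DMSO vehicle median and 100% = reference compound median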
# NOMO-1 viab = STK33 inhibitor candidate reducing NOMO-1 cell viability. NOMO-1 AML viability, CellTiter-Glo luminescence, 72 h. inhibition, % (no concentration beside the values). hit rate 7.5% among 37,000; in the data active means inhibition above about 80%; inconclusive means no clear call, values can overlap the other calls
# PD-1 reverse act = activators reversing PD-1 mediated T-cell inhibition; primary human CD4 T cells, PD-L1 beads, CellTiter-Glo 96 h; activation, % (concentration not given with the values); 29,000 tested, under 10 active; AID 2316; call rule not given here;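 further: 0% = median vehicle wells and 100% = positive control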
# * hit, by the source's call; ? = inconclusive; nt = no result shown. The sample as a whole holds a higher share of hits than the screen did.
SMILES,U2OS ROS induce,NOMO-1 viab,PD-1 reverse act
C[C@@H]1CCCCO[C@H](CN(C)Cc2ccc(C(F)(F)F)cc2)[C@@H](C)CN([C@H](C)CO)C(=O)c2cc(NC(=O)Nc3ccc(C(F)(F)F)cc3)ccc2O1,6,113*,-2
C[C@@H]1CN([C@H](C)CO)C(=O)c2cc(NC(=O)Nc3cccc4ccccc34)ccc2O[C@@H]1CN(C)Cc1ccc(Cl)c(Cl)c1,-2,101*,-5
COc1ccc(Cc2nc3c4cnn(-c5c(F)c(F)cc(F)c5F)c4ncn3n2)cc1OC,14,nt,nt
N#CCSc1nc2c(sc3ccccc32)c(=O)n1CCCN1CCOCC1,41,nt,nt
CC(C)Cn1c(SCc2ccccc2)nnc1-c1ccncc1,-4,nt,nt
Cc1cccc(C)c1Nc1nc2c(C)cc(C)c(C)c2s1,37,45,-1
CCCCN(C)C(=O)c1[nH]c2ccccc2c1Sc1ccc(Cl)cc1,-8,nt,nt
C[C@@H]1CN([C@H](C)CO)C(=O)c2cccc(NC(=O)NC3CCCCC3)c2O[C@H]1CN(C)C(=O)Nc1ccc(C(F)(F)F)cc1,-2,8,-2
Cc1noc(C)c1S(=O)(=O)Nc1ccc2c(c1)C(=O)N([C@@H](C)CO)C[C@@H](C)[C@@H](CN(C)Cc1ccc(Oc3ccccc3)cc1)O2,14,102*,-1
CCOC(=O)c1nnn2c1nc(Sc1nnc(-c3ccncc3)n1C)c1ccccc12,161*,117*,-5
C[C@H]1CN([C@@H](C)CO)C(=O)Cc2cc(NC(=O)CCCCCC(=O)Nc3ccccc3N)ccc2O[C@@H]1CN(C)Cc1ccc(C(F)(F)F)cc1,-8,106*,1
Cc1c(CCNC(NC(=O)c2ccc(Cl)cc2)(C(F)(F)F)C(F)(F)F)c2ccccc2n1C,5,nt,nt
O=C(O)c1ccccc1C(=O)N1CCc2ccccc21,-15,nt,nt
C[C@H](CO)N1C[C@H](C)[C@@H](CN(C)Cc2ccc3c(c2)OCO3)Oc2ccc(NC(=O)Nc3ccccc3)cc2C1=O,36,25,1
COc1ccc(S(=O)(=O)Nc2ccc3c(c2)C(=O)N([C@H](C)CO)C[C@H](C)[C@@H](CN(C)Cc2ccc(Cl)c(Cl)c2)OCCCC[C@@H](C)O3)cc1,151*,125*,nt
C[C@H](CO)N1C[C@H](C)[C@@H](CN(C)Cc2ccc(Oc3ccccc3)cc2)Oc2c(NC(=O)Nc3ccc4c(c3)OCO4)cccc2C1=O,21,60,nt
NNC(=O)CNC(=O)C1COc2ccccc2O1 (centres undefined),-11,nt,nt
Cc1[nH]c(=O)[nH]c(=O)c1S(=O)(=O)N1c2ccccc2CC1C (centres undefined),8,nt,nt
O=C(Nc1ccccc1)c1cc([N+](=O)[O-])ccc1NCc1cccnc1,3,34,-2
Cc1c(Br)c([N+](=O)[O-])nn1C(C)C(=O)NCc1ccco1 (centres undefined),-13,12,1
COc1ccc(Nc2nc(NCCN3CCOCC3)nc3c2cnn3C)cc1Cl,18,nt,nt
Cc1cc(C)c2c3c1C1C=CCC1CN3C(C(=O)O)C1CC=CC21 (centres undefined),6,115*,-1
CCOc1ccc(C(Nc2cccnc2)c2cc(Cl)c3cccnc3c2O)cc1 (centres undefined),nt,115*,nt
C[C@H]1CN([C@@H](C)CO)C(=O)c2cccc(NC(=O)c3ccc(-c4nccs4)cc3)c2O[C@@H]1CN(C)Cc1ccc(C(F)(F)F)cc1,56,?,nt
C[C@H]1CN([C@@H](C)CO)C(=O)c2cc(NC(=O)Nc3ccc4c(c3)OCO4)ccc2O[C@@H]1CN(C)Cc1ccc(C(=O)O)cc1,-4,32,0
SMILES,U2OS ROS induce,NOMO-1 viab,PD-1 reverse act
C[C@@H]1CCCCO[C@H](CN(C)S(=O)(=O)c2ccc(F)cc2)[C@@H](C)CN([C@H](C)CO)C(=O)c2cc(NC(=O)Nc3ccc(C(F)(F)F)cc3)ccc2O1,9,98*,-5
CCCCn1c(SCC(=O)NC2CCCC2)nc2c(sc3ccccc32)c1=O,0,nt,nt
C[C@H](CO)N1C[C@H](C)[C@@H](CN(C)Cc2ccc(Oc3ccccc3)cc2)Oc2c(NS(C)(=O)=O)cccc2C1=O,92*,16,-1
COc1ccc(NC(=O)C2CCCCN2/N=C/c2ccc(OC)c(OCC(C)C)c2)cc1OC (centres undefined),20,nt,nt
C[C@H]1CN([C@@H](C)CO)C(=O)Cc2cc(NS(=O)(=O)c3ccc(Cl)cc3)ccc2O[C@H]1CN(C)CC1CCCCC1,16,135*,-12
CC(C)Oc1ccc(C(=O)NC(CC(=O)O)c2ccccc2)cc1 (centres undefined),-6,nt,nt
CSc1ccc2nnc(-c3ccc(F)cc3)n2n1,-6,nt,nt
Clc1ccc(-c2ncc3ccccn23)cc1,25,129*,-2
O=C(CCn1cccc1)NCC1COc2ccccc2O1 (centres undefined),3,nt,nt
CN1C(=O)/C(=C\c2ccncc2)SC1=S,41,nt,nt
O=C(CC1(O)C(=O)N(Cc2ccccc2)c2ccc(Cl)cc21)c1ccc2c(c1)OCCO2 (centres undefined),-3,26,1
C[C@@H]1CN([C@@H](C)CO)C(=O)c2cc(N(C)C)ccc2O[C@H]1CN(C)Cc1ccc(C(=O)Nc2ccccc2N)cc1,15,110*,-4
Cc1cc(I)ccc1-n1[nH]c(C(F)(F)F)cc1=O,-9,nt,nt
Cc1cccn2cc(CCNS(=O)(=O)c3ccc(Oc4ccccc4)cc3)nc12,-1,nt,nt
N#C/C(=C\Nc1cccc(Cl)c1)S(=O)(=O)c1ccc(Cl)cc1,-6,84*,-1
CCOc1cccc2cc(C(=O)Nc3nccs3)c(=Nc3cccc(C(F)(F)F)c3)oc12,-6,nt,nt
COc1ccc(S(=O)(=O)Nc2ccc3c(c2)CC(=O)N([C@@H](C)CO)C[C@H](C)[C@H](CN(C)Cc2ccc(Cl)c(Cl)c2)O3)cc1,11,105*,1
O=C(CN1CCCc2ccccc21)Nc1ccc(Cl)c(Cl)c1,3,39,0
COc1ccc(NC(=O)CNC(=O)c2ccco2)cc1,nt,34,nt
CCc1ccc(NC(=O)c2ccc3c(c2)OCO3)cc1,-8,nt,nt
COc1cc2c(cc1OC)C(C)N(C(=O)c1nn(-c3ccccc3)nc1C)CC2 (centres undefined),-2,nt,nt
O=C(CCNc1ccc(Oc2ccccc2)cc1)c1ccco1,49,131*,-7
CC1(C)CC(=O)C=C(SCC(=O)Nc2cc(C(F)(F)F)cc(C(F)(F)F)c2)S1,7,103*,-2
NC(N)=NC(=O)c1nc(Cl)c(N)nc1N,1,31,nt
COc1ccc(OC)c(CCCCc2cc(OC)ccc2OC)c1,12,15,0
CCn1c(SCC(=O)c2ccccc2)nnc1-c1cccnc1,nt,-1,nt
Cc1ccc(S(C)(=O)=O)cc1,4,5,0
CC1CCN(C(=O)Cn2cc(SCC(=O)N3CCc4ccccc43)c3ccccc32)CC1,13,nt,nt
